A selection: hits, their analogues and other compounds. The true share with any hit is near 0.24%.
hcGAS lum – Primary biochemical luminescence assay for human cyclic GMP-AMP synthase inhibitors | Q8N884 | recombinant h-cGAS, ATP depletion, Kinase-Glo luminescence | inhibition, % at 12.5 µM | actives 0.081% (n = 290,000) | AID 1259398, 2018;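 further: 0% = vehicle reaction and 100% = reaction without DNA for no activity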
Target sequence (Q8N884 whole entry, looked up): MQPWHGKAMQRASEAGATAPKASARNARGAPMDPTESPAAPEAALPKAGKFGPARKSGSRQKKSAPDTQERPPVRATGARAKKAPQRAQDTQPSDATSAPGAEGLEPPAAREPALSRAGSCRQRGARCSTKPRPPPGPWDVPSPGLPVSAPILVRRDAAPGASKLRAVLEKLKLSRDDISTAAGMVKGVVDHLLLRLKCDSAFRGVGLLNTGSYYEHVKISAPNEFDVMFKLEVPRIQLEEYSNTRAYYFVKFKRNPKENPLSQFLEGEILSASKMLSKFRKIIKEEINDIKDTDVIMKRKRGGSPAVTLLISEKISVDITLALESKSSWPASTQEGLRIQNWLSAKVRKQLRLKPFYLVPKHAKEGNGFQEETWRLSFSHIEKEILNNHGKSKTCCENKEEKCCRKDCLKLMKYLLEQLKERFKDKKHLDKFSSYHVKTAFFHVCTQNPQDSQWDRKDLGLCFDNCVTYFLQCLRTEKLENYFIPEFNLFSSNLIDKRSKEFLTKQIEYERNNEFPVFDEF
mcGAS inh – cyclic GMP-AMP synthase inhibitors, mouse, primary biochemical chemiluminescence; Q8C6L5; recombinant cGAS, Kinase-Glo ATP depletion luminescence; inhibition, % at 12.5 µM; actives 0.15% (n = 160,000); AID 1259399, 2018;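 further: 0% = negative control wells and 100% = reference inhibitor with no enzyme activity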
NPYLR7 ag – agonists of mosquito NPYLR7 receptor, primary screen, cell-based, Aedes aegypti, calcium fluorescence, mosquito biting behavior; Aedes aegypti neuropeptide Y-like receptor 7 (NPYLR7); actives 0.15% (n = 270,000); AID 1259423, 2018; activation, % at 10 µM; HEK293T NPYLR7/Galpha15, GCaMP6s calcium fluorescence; in the data active means activation above about 40%;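 further: 0% = vehicle and 100% = reference agonist at the receptor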
Starred values were filed as active, the others as inactive; . = no result shown. Unless noted, no stated cut-off is given here; in the data, active means inhibition above about 40%; inactive means the rest.

SMILES	hcGAS lum	mcGAS inh	NPYLR7 ag
COc1cc(/C=C/c2nc3ccccc3o2)cc(Cl)c1O	-3	-13	334*
CC(C)(C)c1ccc(C(=O)N2N=C(c3ccccc3)CC2(O)C(F)(F)F)cc1 (stereo not drawn)	-7	.	3
Cc1cc(NC(=O)Cc2ccc(N3CCCC3=O)cc2)nc(C(C)C)n1	-6	-16	3
CCN(CC)c1ncccc1CNc1nc(C(F)(F)F)nc(C)c1C	-4	.	0
CC1C(=O)N(c2ccc(F)cc2F)CCN1C(=O)c1cccc(F)c1 (stereo not drawn)	-4	72*	-1
Cc1ccc2nc(Cn3cc(C(F)(F)F)cc(Cl)c3=O)cc(=O)n2c1	-1	.	3
Cc1cc(O)c(CN2CCN(C)CC2)c2c1C(=O)/C(=C/c1cccs1)O2	-2	-6	49*
COc1cc(Cl)cc(/C=N\NC2=NS(=O)(=O)c3ccccc32)c1O	-3	-5	-2
COc1ccc(C(=O)N(CC(=O)N(CCc2c[nH]c3ccccc23)Cc2ccc(Cl)c(Cl)c2)C(C)C)cc1	-3	-2	17
CCN(CC)CCNC(=O)c1c(C)[nH]c(/C=C2/C(=O)Nc3ccc(F)cc32)c1C	10	.	60*
CCn1c(O)c(C=Nc2c(C)nn(C)c2C)c(=O)n(CC)c1=S	-6	-7	-2
C=CCO[C@H]1[C@H](NC(=O)COC)c2ccccc2C12CCN(C(=O)c1ccccc1SC)CC2	1	-2	-9
COc1cc(C=C(C#N)S(=O)(=O)c2cc(Cl)ccc2Cl)cc(Br)c1O	-5	.	66*
COc1c[nH]c(CN2CCCC(CCc3cccc(F)c3)C2)cc1=O (stereo not drawn)	-7	.	7
Nc1ccc2oc(=O)[nH]c2c1	-9	-6	2
CCN(CC)CCCC(C)NC(=O)c1cc(-c2ccc(OC)cc2)nc2cc(-c3ccc(Cl)cc3)nn12 (stereo not drawn)	-3	-3	6
Nc1ncnc2c1ncn2C1O[C@H](CO)[C@@H](O)[C@@H]1O (stereo partly drawn)	-9	-5	-4
CSc1nc2c(c(=O)[nH]1)C(c1ccc3c(c1)OCO3)C1C(=O)CCCC1=N2 (stereo not drawn)	-7	.	0
Oc1oc(-c2ccccc2Br)nc1C=Nc1ccccc1	15	.	65*
N#CC(C#N)=C1C=C2C=C(N3CCc4ccccc4C3)CCC2CC1 (stereo not drawn)	-4	.	87*
O=C(/C=C/c1ccc(Cl)cc1Cl)n1cccn1	4	44*	-10
COc1ccc(C(=O)C=Cc2cc(OC)c(O)c(OC)c2)cc1F	-4	5	64*
CC(C)C(=O)Nc1cccnc1-c1cccc2[nH]ccc12	-2	.	0
Cn1cnc(-c2ccc(F)cc2)cc1=O	-6	-7	-3
Cc1nnnn1CCCN1CCCC1c1ccccn1 (stereo not drawn)	-7	-16	0
SMILES	hcGAS lum	mcGAS inh	NPYLR7 ag
Clc1cc2c(c(CSc3nnc(-c4ccccc4)o3)c1)OCOC2	-4	-4	0
COc1ccccc1C=C1SC(=S)N(Cc2ccco2)C1=O	-9	.	11
N#CC(C#N)=Cc1cn[nH]c1-c1cc2ccccc2o1	19	46*	-1
CCCc1cc(-c2ccccc2C(C)=O)nc(C)n1	-5	.	3
O=C1NC(=S)SC1=Cc1c(F)cccc1Cl	48*	.	-3
CC(C)CCN(CC(=O)N1CCc2sccc2C1c1ccc(Cl)cc1Cl)C(=O)c1ccco1 (stereo not drawn)	-6	-5	5
Cc1cnc(NC2CCN(CC3CCCO3)CC2)nc1N(C)C (stereo not drawn)	1	-1	-4
CCN(CC)CC[n+]1c(C)cc(C=C2Sc3ccccc3N2C)cc1C	11	.	44*
COc1cc(C2=N/C(=C\C(C)=C\c3ccccc3)C(=O)O2)cc(OC)c1OC	-3	.	0
C=CCC(Nc1ccccc1)c1ccco1 (stereo not drawn)	-1	.	-2
CCN1C(=O)/C(=C/C=C2/Sc3ccccc3N2CC)SC1=Nc1ccccc1C	-3	-2	-4
Cc1ccc(CNC(=O)NC(c2ccc3c(c2)OCCCO3)C(C)C)cc1F (stereo not drawn)	-13	-9	47*
COc1cc(-c2ccccc2)c2ccccc2n1	-8	.	0
C=CCNC(=O)NC1CCN(c2ccccc2C(=O)NCCOC)CC1	-5	-5	-1
O=C(CCl)Nc1cc([N+](=O)[O-])ccc1Nc1ccc(F)cc1	-2	57*	-6
O=C1OC(C(=O)Nc2nc(-c3ccccc3)cs2)Cc2ccccc21 (stereo not drawn)	-5	.	-4
Cc1cccc2[nH]c(CCNC(=O)c3cc(C(C)C)on3)nc12	73*	-9	4
CN(C)c1ccc(/C=C2/SC(=S)N(CC(=O)O)C2=O)cc1Br	-1	.	124*
CCOC(=O)CCCC(=O)N1CCCN(c2c(-c3ccc(OC)c(OC)c3)cnc3ncnn23)CC1	-3	-8	2
Nn1c(O)c(C2=c3cc([N+](=O)[O-])ccc3=NC2=O)sc1=S	-4	.	1
COc1ccc(CCOc2nc(-c3cccc(C(F)(F)F)c3)n(-c3ccc(NC(=O)c4ccc(F)cc4)cc3)n2)cc1	-7	-4	7
Cc1ccccc1Cn1c(CCNC(=O)c2ccco2)nc2ccccc21	-5	-8	-3
Cc1ccc2c(n1)[nH]n1c(=O)cc(C)nc21	43*	.	7
Brc1ccc2nc(SCc3nc4ccccc4[nH]3)[nH]c2c1	-6	-3	0
CC(C)Oc1ccc(S(=O)(=O)N2CCCCC2)cc1NC(=O)CSc1nncn1C1CC1	-1	56*	-4
SMILES	hcGAS lum	mcGAS inh	NPYLR7 ag
Cc1cc2ncn(CN3CCN(c4ccccc4O)CC3)c2cc1C	-7	.	-4
COc1ccc(CNC(=O)c2cccnc2N2CCN(C(=O)c3cccc(N(C)C)c3)CC2)cc1	4	1	5
CCCCCCCCCCCCCCCC(=O)NCCO	-8	-3	5
COc1ccc(N=Cc2c(O)n(-c3ccccc3)c(=O)c3ccccc23)c(OC)c1	-5	-6	-3
CCOCCCN1COc2ccc3c(c2C1)O/C(=C\c1cccc(OC)c1OC)C3=O	-3	-6	22
O=C1C2C3C=CC(CC3)C2C(=O)N1/N=C\c1cc([N+](=O)[O-])c(O)cc1O (stereo not drawn)	0	66*	-10
C=C1C(=O)O[C@@H]2C[C@@]3(C)CCC[C@H](C)C3=C[C@H]12	-4	93*	-6
COC(=O)COc1ccc2c(=O)c(-c3ccc(Cl)cc3)c(C)oc2c1	-3	-4	-2
O=c1c(N=Nc2ccccc2Cl)c(-c2ccccc2)[nH]n1-c1nc(-c2ccccc2)cs1	22	3	8
c1ccc2c(-c3cc(NC4CCNCC4)nc4[nH]ccc34)n[nH]c2c1	19	-11	24
Nc1ncnc2c1ncn2[C@@H]1O[C@H](CO)[C@@H](O)[C@H]1O	1	.	52*
Oc1c(Br)cc(Br)cc1C=NC1CC1	53*	.	9
CCc1nc(N2CCN(c3ccc(F)cc3)CC2)c2c3c(sc2n1)CCCC3	-6	-4	-2
